PubChem BioAssay
Activity calls are given as the source filed them.

Experiments:
[1] = tested on: Human papillomavirus type 1a protein E7 (residues 44-93); test: HPV1a E7 fragment binders on microarrays, primary screen, biochemical, small-molecule microarray, residues 44-93, 635 nm fluorescence (AID 1108); details: small-molecule microarray binding, fluorescence 635 nm; higher = more signal;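 also: E7 fragment applied at 1 µg/mL in TBST for 1 h at 4 C; score combines spot fluorescence with its signal to noise ratio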
[2] = modulators of HCV replicon luciferase signal, primary screen, HCV replication inhibitor project, Huh7 cells, luciferase reporter (AID 1109); details: 48 h, higher = more signal;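 also: huh7 hepatoma cells harbouring a luciferase neomycin HCV replicon reporter; luciferase luminescence as measure of HCV replicon replication; test concentration not given here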
[3] = biological target: Left-right determination factor 2 (Homo sapiens) (UniProt O00292); test: LEFTY2 binders on small-molecule microarrays, primary screen, biochemical, small-molecule microarray, 635 nm fluorescence scan (AID 1110); details: LEFTY2 binding, higher = more signal
[4] = biological target: Calmodulin-1 (Homo sapiens) (UniProt P0DP23); test: CALM1 binders on microarrays, EGTA buffer, profiling panel, biochemical, small-molecule microarray, Cy5-labelled CALM1 (AID 1111); details: Cy5-CALM1 binding fluorescence, higher = more signal;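 also: labelled calmodulin applied in Tris saline Tween buffer holding calcium plus EGTA and DTT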
[5] = biological target: Calmodulin-1 (Homo sapiens) (UniProt P0DP23); test: calcium-bound CALM1 binders on microarrays, profiling panel, artefact control for SMM control-protein annotation, biochemical, small-molecule microarray, Cy5-labelled CALM1, plus calcium (AID 1112); details: Cy5-CALM1 binding fluorescence, higher = more signal;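 also: score merges spot fluorescence with signal to noise from triplicate slides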
[6] = small-molecule microarray binders of probe aWnt5a, primary screen, biochemical, biotinylated probe, 635/667 nm fluorescence (AID 1113); details: higher = more signal;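 also: score merges 667 nm fluorescence intensity with signal-to-noise per printed feature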
[7] = small-molecule microarray binders of probe aShh, primary screen, biochemical, biotinylated probe, 635/667 nm fluorescence (AID 1114); details: higher = more signal;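 also: probe is biotin-labelled aShh protein from a stem cell growth factor screen; measures binding of labelled protein to compounds printed on the slide; score merges feature fluorescence at 667 nm with signal-to-noise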
[8] = small-molecule microarray binders of probe aNog, primary screen, biochemical, biotinylated probe, 635/667 nm fluorescence (AID 1115); details: higher = more signal;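 also: probe is biotinylated aNog protein used at 0.15 µg/mL for 1 h at 4 C; z-score combines 667 nm fluorescence of each spot with its signal to noise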
[9] = biological target: Torsin-1A-interacting protein 1 (Homo sapiens) (UniProt Q5JTV8); test: LAP1 binders from COS7 cell lysate, primary screen, small-molecule microarray, 635/667 nm fluorescence (AID 1116); details: COS7-hLAP1 lysate binding, 635 nm fluorescence, higher = more signal
[10] = biological target: Alpha-bungarotoxin (Bungarus multicinctus) (UniProt P60615); test: alpha-bungarotoxin binders on microarray, profiling panel, artefact control for SMM control protein annotation, biochemical, small-molecule microarray, Alexa647 label, 635/667 nm fluorescence (AID 1117); details: alpha-BTX-A647 binding fluorescence, higher = more signal
Albumin (Bos taurus) = Albumin (Bos taurus) (UniProt P02769); test: bovine serum albumin binders on microarray, profiling panel, artefact control for SMM control protein annotation, biochemical, small-molecule microarray, Alexa647 label, 635/667 nm fluorescence (AID 1118); details: BSA-A647 binding, fluorescence 635 nm, higher = more signal;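 also: score merges 667 nm emission intensity and signal-to-noise per printed compound spot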
[11] = small-molecule microarray binders of probe aXIP, primary screen, biochemical, NeuroSMM set, 635/667 nm fluorescence (AID 1119); details: higher = more signal, called active from +8 up or from −8 down;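 also: probe is the protein aXip251-270 applied at 1 µg/mL to compound-printed slides; binding of probe to printed compounds measured as 667 nm fluorescence plus signal to noise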
[12] = small-molecule binders of probe aNOTCH3, primary screen, biochemical, small-molecule microarray, 635/667 nm fluorescence (AID 1120); details: higher = more signal;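 also: probe is a biotin-tagged antibody raised against NOTCH3 rather than NOTCH3 protein; score merges spot fluorescence near 667 nm with spot signal to noise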
[13] = small-molecule binders of probe aNOTCH2, primary screen, biochemical, small-molecule microarray, 635/667 nm fluorescence (AID 1121); details: higher = more signal;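 also: score merges feature fluorescence read at 667 nm with its signal to noise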
[14] = biological target: Carbonic anhydrase 2 (Homo sapiens) (UniProt P00918); test: CAII small-molecule binders, profiling panel, biochemical, small-molecule microarray, Alexa647-labelled CAII (AID 1122); details: CAII-A647 binding fluorescence, higher = more signal
[15] = COS7 lysate on small-molecule microarray, probe aHis, 635 nm (AID 1123); details: COS7 cell lysate, fluorescence, higher = more signal;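 also: z-score combines 667nm fluorescence intensity with signal-to-noise per printed compound spot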
[16] = compound binding in COS7 lysate, probe aLAP1, primary screen, cell lysate, small-molecule microarray (AID 1124); details: probe aLAP1, fluorescence, higher = more signal;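 also: lysate comes from COS7 cells expressing LAP1 and is applied at 0.3 µg/mL; score merges spot fluorescence near 667 nm with signal-to-noise over triplicate slides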
Sam68 (KHDRBS1) = test: Sam68 small-molecule binders, primary screen, biochemical, small-molecule microarray, 635 nm fluorescence (AID 1125); details: small-molecule microarray binding, higher = more signal;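 also: score merges 667 nm channel intensity with signal to noise over triplicate slides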
[17] = tested on: Chordin-like protein 2 (CHRDL2); test: CHRDL2 small-molecule binders, primary screen, biochemical, small-molecule microarray, 635 nm fluorescence (AID 1126); details: small-molecule microarray binding, fluorescence 635 nm; higher = more signal;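 also: printed compound slides probed with Chrdl2 protein at 4 µg/mL for 1 h at 4 C; score merges 667 nm emission intensity with signal to noise over three replicate slides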
[18] = biological target: Concanavalin-A (Canavalia ensiformis) (UniProt P02866); test: ConA small-molecule binders, primary screen, artefact control for SMM control protein annotation, biochemical, small-molecule microarray, Alexa647 label, 635 nm (AID 1127); details: ConA-A647 binding fluorescence, higher = more signal;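 also: z combines 667 nm emission intensity with signal-to-noise across three replicate slides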
Sequence of Concanavalin-A (Canavalia ensiformis) (P02866 whole entry, looked up): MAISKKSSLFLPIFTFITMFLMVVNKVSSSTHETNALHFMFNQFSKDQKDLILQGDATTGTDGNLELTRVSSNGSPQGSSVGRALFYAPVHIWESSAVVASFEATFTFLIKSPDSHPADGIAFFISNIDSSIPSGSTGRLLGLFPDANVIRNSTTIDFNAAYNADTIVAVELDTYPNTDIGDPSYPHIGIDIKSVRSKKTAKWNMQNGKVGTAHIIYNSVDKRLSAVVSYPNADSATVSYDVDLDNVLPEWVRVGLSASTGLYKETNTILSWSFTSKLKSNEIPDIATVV

Sequence of Albumin (Bos taurus) (P02769 whole entry, looked up): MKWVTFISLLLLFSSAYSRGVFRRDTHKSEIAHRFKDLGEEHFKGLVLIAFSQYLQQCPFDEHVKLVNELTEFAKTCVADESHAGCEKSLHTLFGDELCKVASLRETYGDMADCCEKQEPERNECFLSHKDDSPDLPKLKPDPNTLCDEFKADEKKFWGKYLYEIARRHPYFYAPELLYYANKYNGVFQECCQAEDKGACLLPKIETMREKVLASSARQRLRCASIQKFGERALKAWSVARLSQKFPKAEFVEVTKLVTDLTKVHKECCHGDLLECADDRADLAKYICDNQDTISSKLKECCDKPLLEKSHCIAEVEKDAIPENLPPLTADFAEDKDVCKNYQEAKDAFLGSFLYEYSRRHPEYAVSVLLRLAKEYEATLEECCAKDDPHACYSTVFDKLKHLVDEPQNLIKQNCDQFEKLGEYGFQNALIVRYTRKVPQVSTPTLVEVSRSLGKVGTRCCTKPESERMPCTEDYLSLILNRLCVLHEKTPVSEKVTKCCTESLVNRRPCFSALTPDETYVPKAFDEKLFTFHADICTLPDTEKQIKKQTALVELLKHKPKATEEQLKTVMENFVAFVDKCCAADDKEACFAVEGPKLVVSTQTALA
Sequence of Torsin-1A-interacting protein 1 (Homo sapiens) (Q5JTV8 whole entry, looked up): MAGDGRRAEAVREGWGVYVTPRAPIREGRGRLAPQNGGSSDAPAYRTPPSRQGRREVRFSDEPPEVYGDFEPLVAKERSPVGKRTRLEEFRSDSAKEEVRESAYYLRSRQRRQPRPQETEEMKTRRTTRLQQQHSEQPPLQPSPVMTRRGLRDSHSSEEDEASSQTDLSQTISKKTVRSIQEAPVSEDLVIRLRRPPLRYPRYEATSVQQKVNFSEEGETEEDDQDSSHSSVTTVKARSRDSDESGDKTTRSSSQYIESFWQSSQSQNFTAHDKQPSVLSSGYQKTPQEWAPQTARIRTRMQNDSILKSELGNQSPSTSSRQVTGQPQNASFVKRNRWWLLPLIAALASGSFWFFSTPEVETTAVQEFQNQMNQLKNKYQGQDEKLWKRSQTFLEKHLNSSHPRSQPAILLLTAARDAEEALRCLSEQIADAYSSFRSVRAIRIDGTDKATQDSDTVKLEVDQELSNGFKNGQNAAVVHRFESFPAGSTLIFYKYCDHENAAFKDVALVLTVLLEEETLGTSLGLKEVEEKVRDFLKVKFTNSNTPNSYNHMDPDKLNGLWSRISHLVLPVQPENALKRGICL
Sequence of Alpha-bungarotoxin (Bungarus multicinctus) (P60615 whole entry, looked up): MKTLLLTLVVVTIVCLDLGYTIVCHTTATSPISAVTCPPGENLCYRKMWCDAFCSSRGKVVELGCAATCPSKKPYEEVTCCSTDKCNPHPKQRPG
Sequence of Left-right determination factor 2 (Homo sapiens) (O00292 whole entry, looked up): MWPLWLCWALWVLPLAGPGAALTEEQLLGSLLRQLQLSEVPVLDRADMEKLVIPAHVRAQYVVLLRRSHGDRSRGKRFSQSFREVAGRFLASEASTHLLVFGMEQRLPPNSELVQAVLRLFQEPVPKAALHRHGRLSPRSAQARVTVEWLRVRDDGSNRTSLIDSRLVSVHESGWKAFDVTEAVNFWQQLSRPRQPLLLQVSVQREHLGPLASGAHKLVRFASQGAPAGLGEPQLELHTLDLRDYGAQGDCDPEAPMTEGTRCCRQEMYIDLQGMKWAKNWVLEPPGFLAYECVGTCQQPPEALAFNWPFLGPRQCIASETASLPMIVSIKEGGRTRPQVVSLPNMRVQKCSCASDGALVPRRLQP

SMILES	composite z-score [1]	z-score [2]	composite z-score [3]	composite z-score [4]	composite z-score [5]	composite z-score [6]	composite z-score [7]	composite z-score [8]	composite z-score [9]	composite z-score [10]	composite z-score (Albumin (Bos taurus))	composite Z-score [11]	composite z-score [12]	composite z-score [13]	composite z-score [14]	composite z-score [15]	composite z-score [16]	composite z-score (Sam68 (KHDRBS1))	composite z-score [17]	composite z-score [18]
CC(=O)NCCCC[C@@H]1NC(=O)[C@@H]2C[C@H](C(=O)NCCCCCNC(=O)CS)[C@H](c3ccc(O)cc3)N2C1=O	0.364	1.22	-0.293	-0.592	0.503	-0.221	0.0284	-0.0315	0.0502	-0.46	-0.0591	1.43 (inactive)	-0.282	-0.203	0.497	0.534	-0.377	-0.0077	-0.13	-0.579
C=CCOC(=O)[C@@H]1[C@H]2C(=O)O[C@H](c3ccccc3)[C@H](c3ccccc3)N2[C@H](c2ccc(OCCOC(=O)[C@H]3C[C@H]4C(=O)N[C@@H](CCCCNC(C)=O)C(=O)N4[C@H]3c3ccc(O)cc3)cc2)[C@@]12C(=O)Nc1ccc(I)cc12	1.39	-1.66	0.576	0.419	0.232	-0.104	-0.232	-0.0496	0.818	1.07	-0.239	0.396 (inactive)	0.0222	-0.0662	0.374	0.877	0.278	1.28	1.15	0.499
CO[C@@H]1COC(=O)[C@H](C)NC(=O)CC=C[C@@H](C)[C@H](OC)COC(=O)[C@H](C)NC(=O)CC=C[C@H]1C	0.0508	-0.0787	0.787	-0.202	-1.26	-0.0684	-0.223	-0.248	0.0309	-0.59	-0.406	0.137 (inactive)	-0.226	-0.124	-0.305	-0.466	0.0381	0.315	1.16	0.44
COC(=O)[C@@]1(Cc2ccccc2N=[N+]=[N-])N=C(c2ccc(OCCCO)cc2)O[C@H]1c1ccccc1CN=[N+]=[N-]	0.403	-3.35	-0.417	0.559	0.0128	-0.0758	-0.136	1.01	0.889	1.28	-0.487	0.289 (inactive)	-0.0699	0.0341	0.571	2.1	-0.113	1.22	0.0008	0.456
[N-]=[N+]=NCc1ccccc1C[C@]1(C(=O)N2CCCCC2)N=C(c2ccc(OCCCO)cc2)O[C@H]1c1ccccc1CN=[N+]=[N-]	1.41	-2.73	-0.406	1.67	0.855	0.0375	0.503	1.25	1.95	1.11	0.899	0.375 (inactive)	0.268	-0.0817	0.441	2.56	0.796	1.29	-0.914	1.04
